From PubChem BioAssay
Active and inactive are the calls of the source.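 The calls were made as follows: active = signal rise over 3 SD above mean of control wells given weak agonist, in both repeats and first screen; inactive = the rest.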

Test system: TRPC4 (mouse), co-expressed with 5HT1a in HEK293
Experiment: calcium flux potentiators in TRPC4/5HT1a cells, confirmation, counter-screen for TRPC4 potentiator project, cell-based, second counter screen, HEK293 TRPC4/5HT1a, Fluo-4 (AID 434979)
Settings: Fluo-4 calcium flux, at 10 µM, serotonin added at its EC20 dose; hits give high values

| SMILES | outcome | potentiation |
| --- | --- | --- |
| NC1=NC2(CCN(Cc3ccccc3)CC2)n2c(nc3ccccc32)N1 | inactive |  |
| COc1ccc(CN2CCC(N(CCc3ccccc3)Cc3ccccc3)CC2)c(OC)c1 | inactive |  |
| CCc1ccc(C(=O)c2cnc3ccc(OC)cc3c2N2CCN(CC)CC2)cc1 | inactive |  |
| S=C(NCCc1cnc[nH]1)NC1CCCC1 | inactive |  |
| O=C(NCc1ccccc1)C1=C[C@H](c2ccccc2)C[C@H](OCc2ccc(CO)cc2)O1 | inactive |  |
| Cc1ccc(OCC(=O)N(C)CCc2ccccn2)cc1 | inactive |  |
| CC(C)(C)C(=O)/C=c1\s/c(=C\c2ccc(-c3ccc([N+](=O)[O-])cc3)o2)c(=O)n1CC(=O)NC(N)=O |  | 14% (active) |
| NC(=O)C1CCCN(CCc2ccccc2)C1 (centres undefined) | inactive |  |
| Cc1cc2nc3s/c(=C/c4ccc(-c5ccccc5C(=O)O)o4)c(=O)n3c2cc1C | inactive |  |
| COc1ccc(CNCc2cn(-c3cccc(F)c3)nc2-c2ccc(C)o2)cc1 | inactive |  |
| CN(C)C(CNc1ccc(C(F)(F)F)cn1)c1ccccc1 (centres undefined) | inactive |  |
| CN(C)C(CNC(=O)c1cccc(S(=O)(=O)N(C)C)c1)c1ccccc1 (centres undefined) | inactive |  |
| CCCc1c(O)nc(SCCN(CC)CC)[nH]c1=O | inactive |  |
| CCC(=O)N1CCc2cc(Br)cc(S(=O)(=O)NCCCN(CC)Cc3ccccc3)c21 | inactive |  |
| Cc1ccc(Cn2c(SCCN3CCCCC3)nc3c2c(=O)n(C)c(=O)n3C)cc1 |  | 81% (active) |
| O=C(O)C1C2C=CC(C2)C1C(=O)N1CCN(C/C=C/c2ccccc2)CC1 (centres undefined) | inactive |  |
| COc1ccc(C)c(NC(=O)NCCc2cnc[nH]2)c1 | inactive |  |
| OCCC1CN(Cc2ccccc2-c2ccco2)CCN1Cc1ccccc1 (centres undefined) | inactive |  |
| COc1ccc(CCN(C)C(=O)C2CCCN(C3CCN(Cc4ccccc4)CC3)C2)cc1OC (centres undefined) | inactive |  |
| CCOc1ccc(S(=O)(=O)Nc2cccc(C(=O)NCC(c3ccccc3)N(C)C)c2)cc1 (centres undefined) | inactive |  |

| SMILES | outcome | potentiation |
| --- | --- | --- |
| Cc1cc(C)cc(NC(=S)N2CCN(c3ncc(C(F)(F)F)cc3Cl)CC2)c1 | inactive |  |
| COc1ccc(C(CNC(=O)c2cccc(Br)c2)N2CCCC2)cc1 (centres undefined) | inactive |  |
| CC(C)n1cnc2c(N(C)c3ccccc3)nc(N(CCN(C)C)Cc3ccccc3)nc21 | inactive |  |
| Cc1cccn2c(CNCCc3ccccn3)c(C(=O)N3CCOCC3)nc12 | inactive |  |
| Cc1ccc(C)c(-n2cc(CNCCCn3cccn3)c(-c3ccccc3)n2)c1 | inactive |  |
| Cc1csc2c(N3CCN(C(=O)Nc4ccc(OC(F)(F)F)cc4)CC3)ncnc12 | inactive |  |
| CN(CCc1ccccn1)C(=S)Nc1cccc(S(=O)(=O)N(C)C)c1 | inactive |  |
| Cc1ccc(NC(=S)NC2CC3CCC(C2)N3Cc2ccco2)c(C)c1 (centres undefined) | inactive |  |
| COc1cc2c(cc1OC)C(C)N(C(=O)C(NC(=O)c1ccccc1)C(C)C)CC2 (centres undefined) | inactive |  |
| O=C(NC1CC1)C1=C[C@H](c2csc3ccccc23)C[C@H](OCc2ccc(CO)cc2)O1 | inactive |  |
| Clc1ccc2nc(N3CCNCC3)nc(-c3ccccc3)c2c1 | inactive |  |
| COc1ccc(C(CNC(=O)/C=C/c2c(Cl)nc3ccccn23)N(C)C)cc1 (centres undefined) | inactive |  |
| CC(=O)n1cc([C@H]2C=C(C(=O)NCc3ccccc3)O[C@@H](OCc3ccc(CO)cc3)C2)c2ccccc21 | inactive |  |
| CCCn1ncc(CN2CCC(n3nccc3NC(=O)CCc3ccccc3)CC2)c1C | inactive |  |
| CC(=O)NC(CC(=O)NCC(c1ccco1)N(C)C)c1ccccc1 (centres undefined) | inactive |  |
| COc1ccc(C(=O)NNC(=S)NC(=O)c2cccs2)cc1 | inactive |  |
| COCCn1nnnc1C(c1cc2ccc(OC)cc2[nH]c1=O)N1CCN(C2CCCCC2)CC1 (centres undefined) | inactive |  |
| O=C(c1sc2ccccc2c1Cl)N(Cc1ccccc1)C1CCS(=O)(=O)C1 (centres undefined) | inactive |  |
| O=c1c(Cc2ccc(F)cc2)c(O)ccn1CCc1cnc[nH]1 | inactive |  |
